Data published in PubChem BioAssay (NCATS).
Results filed as inconclusive are left out. Unmarked numbers belong to inactive results. The source made the active and inactive calls. The call rests on the fitted dose curve; in most records, active means well fitted inhibition curve with a large enough effect; inconclusive means small, poorly fitted or top-dose-only effect; inactive means flat fitted curve, though single readings scatter.

Target: Calcium and integrin-binding protein 1 (Homo sapiens) (UniProt Q99828)
Test: Primary qHTS for Identification of Calcium Integrin Binding Protein 1 (CIB1) Competitor (AID 1508620); on activity change, negative = inhibition: top concentration of the series differs between compounds
Conditions: CIB1-GST / FITC-alphaIIb peptide fluorescence polarization; series mostly up to 114 µM; activity change, negative = inhibition: at the top concentration
How it was run: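 Fluorescence polarization competition: GST-tagged CIB1 (1 uM final) preincubated with compound 15 min at room temperature, then FITC-labelled alphaIIb peptide (100 nM final) added. After 15 min at room temperature, polarization read at Ex 480/Em 540.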
On the % scale 0 is the no-effect control and ±100 the full control effect; potency means the concentration at half of the fitted maximal effect.

Calcium and integrin-binding protein 1 (Homo sapiens), sequence (Q99828 whole entry, looked up): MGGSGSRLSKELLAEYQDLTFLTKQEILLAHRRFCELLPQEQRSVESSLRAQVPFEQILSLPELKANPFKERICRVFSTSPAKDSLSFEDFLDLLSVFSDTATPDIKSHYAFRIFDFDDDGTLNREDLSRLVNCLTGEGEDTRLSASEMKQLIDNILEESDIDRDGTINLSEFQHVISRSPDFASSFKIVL

Compound | activity change, negative = inhibition | Potency
Cc1cc(NC(=O)Nc2nnc(-c3ccncc3)s2)ccc1F | -2.03% | –
Cc1c(Cl)cccc1NS(=O)(=O)c1cc2c(cc1F)NC(=O)CC2 | -2.03% | –
COc1cccc(CNc2ccc([S+](=O)([O-])Nc3cc4ccccc4s3)cc2)c1O | 0.126% | –
O=C(CNC(=O)c1ccc(C(F)(F)F)cc1)OC(C(=O)Nc1cc(C(F)(F)F)ccc1Cl)c1ccccc1 (stereo not given) | 0.988% | –
CCc1nnc(-c2cnn(C)c2N)n1CCCn1ccnc1 | -0.903% | –
COc1ccc(C2Nc3ccccc3C(=O)N2Cc2ccccc2)cc1COc1ccc(NC(C)=O)cc1 (stereo not given) | 0.591% | –
COc1cccc(C2C(C#N)=C(NC(=O)NCc3ccccc3)Oc3ccc4ccccc4c32)c1 (stereo not given) | 12.9% | –
COc1ccc(OC)c(C2=Nn3c(nnc3-c3ccc(OC)c(OC)c3)SC2)c1 | 3.65% | –
Cc1cc(C)nc(NC(=S)N2CCN(c3cccc4cnccc34)CC2)c1 | -9.88% | –
CCOc1ccccc1-c1nnc2n1N=C(c1cc(OC)ccc1OC)CS2 | 2.98% | –
O=c1c2ccccc2nc(-c2ccccc2O)n1Cc1ccccc1 | 3.98% | –
COc1ccc(O)c(-c2nc3ccccc3c(=O)n2Cc2ccccc2)c1 | 2.78% | –
O=Cc1c(-c2ccccc2)no[n+]1[O-] | – | 50.1 µM (active)
O=c1[nH]c2ccc(S(=O)(=O)N3CCN(S(=O)(=O)c4c(F)cccc4F)CC3)cc2[nH]c1=O | 11.7% | –
O=C1c2ccccc2C(=O)N1c1ccc(Cl)cc1 | 7.5% | –
COc1cc(O)c(C(CC(=O)N2CCCC(CN3CCCCC3)C2)c2ccc3c(c2)OCO3)c(OC)c1 (stereo not given) | 3.11% [at 228 µM] | –
CC(=O)Nc1sc2c(c1-c1ccc(Cl)cc1)CCNC2 | 5.04% | –
O=C1CCCC2=C1C1(CCCC1)N=C(Nc1nc3cc(Br)ccc3o1)N2 | 1.75% | –
O=C1c2ccccc2C(=O)N1c1ccc2ncccc2c1 | -0.611% | –
CCOc1ccc(C(=O)Oc2ccc(-c3nc4ccccc4[nH]3)cc2)cc1Cl | 7.2% | –

Compound | activity change, negative = inhibition | Potency
CNc1oc(-c2cccc(Cl)c2)nc1C#N | -1.69% | –
Cc1cc(C)nc(NC(=S)N2CCN(c3cncc4ccccc34)CC2)c1 | -3.93% | –
C(=C\c1cccs1)/c1cccnc1 | 3.07% | –
CCC(=O)NC(c1cc(Cl)c2cccnc2c1O)C(C)C (stereo not given) | -8.8% | –
CC(C)(C)OC(=O)NCCCNc1ncnc2ccc(-c3ccc4c(c3)OCO4)cc12 | 20.9% | –
COc1ccc(C(=O)c2ccc(-c3no[n+]([O-])c3C#N)cc2)cc1 | -2.59% | –
CN(C)CCNc1ncnc2ccc(-c3ccc4c(c3)OCO4)cc12 | 3.94% | –
CC(C)(C)OC(=O)N1CCN(c2ccc(NCc3cncc(-c4ccc(C#N)cc4)c3)cc2)CC1 | -5.96% | –
O=C(c1c(F)cccc1F)N1CCN(S(=O)(=O)c2ccc3c(c2)OCCO3)CC1 | 1.02% | –
Fc1ccccc1N1CCN(c2nc(-c3cccs3)nc3ccccc23)CC1 | -1.98% | –
Cc1ccc(OCCn2c(CCNC(=O)c3cccc(Cl)c3)nc3ccccc32)cc1 | 1.18% | –
COc1cccc(NC(=S)N2CCN(c3cccc(Cl)c3Cl)CC2)n1 | 9.58% | –
Cc1ccnc(NC(=S)N2CCN(c3ccc(C(F)(F)F)cc3[N+](=O)[O-])CC2)c1 | -9.39% | –
Cc1ccc(NS(=O)(=O)c2cc3c(cc2C)NC(=O)CO3)cc1C | 0.574% | –
N#CC1=C(NC=NCc2ccccc2)Oc2ccc3ccccc3c2C1c1ccccc1 (stereo not given) | 13.6% | –
O=C(COC(=O)CNC(=O)C1CCCCC1)Nc1ccccc1Cl | 4.11% | –
N#Cc1nc(NCCO)nc(Nc2ccccc2)n1 | 9.11% | –
O=C(N1CCc2ccc(S(=O)(=O)N3CCN(S(=O)(=O)c4ccc5c(c4)OCCO5)CC3)cc2C1)C(F)(F)F | 4.53% | –
Cc1cc(N2C(=O)c3ccccc3C2=O)no1 | -7.01% | –
Cc1cccc(-n2cnc3cc(C(=O)N4CCCC4)ccc32)c1 | 0.905% | –
